# Measured values taken from article PMC7862700, “An all-to-all approach to the identification of sequence-specific readers for epigenetic DNA modifications on cytosine”.
# Experiments:
# Test in all cases: DAPPL (digital affinity profiling via proximity ligation, sequencing); 10 mM Tris-HCl pH 7.5, 50 mM NaCl, 1 mM DTT, 4% glycerol, room temperature, 30 min; GST-TFs on glutathione beads, 16-mer random dsDNA library, 0.1% formaldehyde crosslink after washing; high values mean tight binding
# Conditions in all cases: protein: recombinant; tags: N-terminal GST; dsDNA, one strand shown
# [1] = biological target: T1, FEV (Homo sapiens, UniProt Q99581 1-238)
# T1 sequence: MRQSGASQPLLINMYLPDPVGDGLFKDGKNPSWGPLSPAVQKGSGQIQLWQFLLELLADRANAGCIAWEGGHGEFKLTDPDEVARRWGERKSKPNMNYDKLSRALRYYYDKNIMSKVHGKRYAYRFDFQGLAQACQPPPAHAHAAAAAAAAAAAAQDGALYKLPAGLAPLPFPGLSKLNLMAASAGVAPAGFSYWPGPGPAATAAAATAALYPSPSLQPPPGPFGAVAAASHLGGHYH
# Method in brief: (§1)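 After expression in yeast as GST fusions, human transcription factors were bound to glutathione beads, DNA-barcoded and mixed with a tag-only sample. The pools were incubated with 200 nmole of a 16-mer random double-stranded DNA library in Tris/NaCl/DTT/glycerol buffer (30 min, room temperature), washed and crosslinked with 0.1% formaldehyde. Proximity ligation with BsaI/T4 ligase ran for 1 h at 37 °C, before PCR amplification and sequencing on an Illumina NextSeq500. Binding signal is a hexamer's read frequency for a factor divided by its frequency for the tag-only sample.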
# [2] = biological target: ETV5 (Homo sapiens, UniProt P41161 1-510)
# Method in brief: as §1
# [3] = biological target: T2, SPIC (Homo sapiens, UniProt Q8N5J4 1-248)
# T2 sequence: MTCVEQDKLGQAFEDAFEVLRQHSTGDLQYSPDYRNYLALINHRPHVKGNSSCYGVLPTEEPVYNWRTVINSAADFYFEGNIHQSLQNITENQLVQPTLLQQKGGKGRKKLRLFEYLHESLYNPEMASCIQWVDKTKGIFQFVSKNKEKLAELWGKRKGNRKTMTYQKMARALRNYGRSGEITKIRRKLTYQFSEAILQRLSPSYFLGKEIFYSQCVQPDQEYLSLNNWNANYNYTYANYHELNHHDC
# Method in brief: as §1
# [4] = biological target: ELF4 (Homo sapiens, UniProt Q99607 1-663)
# Method in brief: as §1
# [5] = biological target: T3, ELK4 (Homo sapiens, UniProt P28324-2 1-405)
# T3 sequence: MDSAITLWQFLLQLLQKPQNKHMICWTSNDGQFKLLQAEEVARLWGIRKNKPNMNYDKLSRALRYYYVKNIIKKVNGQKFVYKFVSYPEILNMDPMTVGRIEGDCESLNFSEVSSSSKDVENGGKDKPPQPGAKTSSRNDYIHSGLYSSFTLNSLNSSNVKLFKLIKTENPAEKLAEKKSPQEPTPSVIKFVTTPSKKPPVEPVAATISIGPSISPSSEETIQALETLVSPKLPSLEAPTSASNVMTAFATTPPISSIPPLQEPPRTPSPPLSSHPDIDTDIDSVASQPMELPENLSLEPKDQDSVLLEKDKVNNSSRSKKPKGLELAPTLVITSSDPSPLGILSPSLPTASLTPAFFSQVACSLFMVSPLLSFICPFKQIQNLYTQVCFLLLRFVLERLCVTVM
# Method in brief: as §1
# [6] = biological target: T4, ETV2 (Homo sapiens, UniProt O00321 1-342)
# T4 sequence: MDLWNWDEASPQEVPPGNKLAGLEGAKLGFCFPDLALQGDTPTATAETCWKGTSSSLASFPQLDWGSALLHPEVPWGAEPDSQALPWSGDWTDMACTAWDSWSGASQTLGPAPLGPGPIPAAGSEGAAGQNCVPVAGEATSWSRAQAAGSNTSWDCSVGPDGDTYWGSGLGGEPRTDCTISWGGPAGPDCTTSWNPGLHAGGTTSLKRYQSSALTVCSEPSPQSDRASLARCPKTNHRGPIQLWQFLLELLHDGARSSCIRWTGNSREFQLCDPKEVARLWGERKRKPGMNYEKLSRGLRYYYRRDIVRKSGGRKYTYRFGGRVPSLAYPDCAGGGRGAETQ
# Method in brief: as §1
# [7] = biological target: T5, ELF3 (Homo sapiens, UniProt P78545 1-371)
# T5 sequence: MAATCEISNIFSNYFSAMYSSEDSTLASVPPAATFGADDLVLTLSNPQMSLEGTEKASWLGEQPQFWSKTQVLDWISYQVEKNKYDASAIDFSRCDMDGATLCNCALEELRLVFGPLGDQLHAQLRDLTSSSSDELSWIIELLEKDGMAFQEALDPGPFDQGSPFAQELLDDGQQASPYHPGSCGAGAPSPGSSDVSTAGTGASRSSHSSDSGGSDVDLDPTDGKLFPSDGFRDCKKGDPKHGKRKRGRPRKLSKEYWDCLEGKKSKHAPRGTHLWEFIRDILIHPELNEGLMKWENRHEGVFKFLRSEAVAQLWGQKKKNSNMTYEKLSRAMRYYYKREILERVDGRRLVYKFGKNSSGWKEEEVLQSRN
# Method in brief: as §1
# [8] = biological target: ETV1 (Homo sapiens, UniProt P50549 1-477)
# Method in brief: as §1
# [9] = biological target: T6, ERF (Homo sapiens, UniProt P50548 1-548)
# T6 sequence: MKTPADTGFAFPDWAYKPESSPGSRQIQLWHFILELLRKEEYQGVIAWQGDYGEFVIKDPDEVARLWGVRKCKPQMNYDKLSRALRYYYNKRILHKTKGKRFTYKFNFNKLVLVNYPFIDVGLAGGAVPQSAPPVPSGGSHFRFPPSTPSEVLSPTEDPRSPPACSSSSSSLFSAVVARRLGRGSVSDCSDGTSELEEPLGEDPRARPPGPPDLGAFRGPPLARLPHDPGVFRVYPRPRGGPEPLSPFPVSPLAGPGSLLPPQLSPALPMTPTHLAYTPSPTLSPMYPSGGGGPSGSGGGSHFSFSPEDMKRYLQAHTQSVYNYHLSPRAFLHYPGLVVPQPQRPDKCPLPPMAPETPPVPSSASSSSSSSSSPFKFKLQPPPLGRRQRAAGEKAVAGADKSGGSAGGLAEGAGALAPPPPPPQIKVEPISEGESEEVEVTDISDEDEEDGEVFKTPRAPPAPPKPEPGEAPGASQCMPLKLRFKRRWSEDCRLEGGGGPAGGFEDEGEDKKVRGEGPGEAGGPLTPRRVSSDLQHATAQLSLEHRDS
# Method in brief: as §1
# [10] = biological target: T7, ETV3L (Homo sapiens, UniProt Q6ZN32 1-361)
# T7 sequence: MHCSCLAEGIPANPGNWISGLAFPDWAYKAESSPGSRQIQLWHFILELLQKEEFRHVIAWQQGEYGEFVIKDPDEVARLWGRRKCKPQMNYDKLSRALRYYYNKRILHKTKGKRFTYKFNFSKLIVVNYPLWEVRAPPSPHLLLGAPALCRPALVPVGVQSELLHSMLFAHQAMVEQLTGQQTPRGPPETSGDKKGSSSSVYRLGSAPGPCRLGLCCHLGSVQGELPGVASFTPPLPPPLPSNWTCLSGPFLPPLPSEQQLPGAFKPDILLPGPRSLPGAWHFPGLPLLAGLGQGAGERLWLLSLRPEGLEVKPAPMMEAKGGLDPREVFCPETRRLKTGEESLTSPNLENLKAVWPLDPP
# Method in brief: as §1
# [11] = biological target: T8, ETS2 (Homo sapiens, UniProt P15036 1-469)
# T8 sequence: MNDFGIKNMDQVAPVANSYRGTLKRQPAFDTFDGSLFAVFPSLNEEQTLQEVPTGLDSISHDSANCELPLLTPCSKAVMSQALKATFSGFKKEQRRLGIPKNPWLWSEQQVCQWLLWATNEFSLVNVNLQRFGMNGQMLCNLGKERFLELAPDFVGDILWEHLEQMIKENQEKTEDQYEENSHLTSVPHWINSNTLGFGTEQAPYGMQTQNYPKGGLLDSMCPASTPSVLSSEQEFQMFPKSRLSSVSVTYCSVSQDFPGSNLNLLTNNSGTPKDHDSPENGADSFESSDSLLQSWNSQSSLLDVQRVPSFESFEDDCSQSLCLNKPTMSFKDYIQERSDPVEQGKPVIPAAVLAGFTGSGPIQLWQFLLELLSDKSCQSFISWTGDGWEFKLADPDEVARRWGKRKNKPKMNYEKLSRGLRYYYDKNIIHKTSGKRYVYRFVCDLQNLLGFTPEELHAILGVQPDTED
# Method in brief: as §1
# [12] = biological target: T9, ETV7 (Homo sapiens, UniProt Q9Y603 1-341)
# T9 sequence: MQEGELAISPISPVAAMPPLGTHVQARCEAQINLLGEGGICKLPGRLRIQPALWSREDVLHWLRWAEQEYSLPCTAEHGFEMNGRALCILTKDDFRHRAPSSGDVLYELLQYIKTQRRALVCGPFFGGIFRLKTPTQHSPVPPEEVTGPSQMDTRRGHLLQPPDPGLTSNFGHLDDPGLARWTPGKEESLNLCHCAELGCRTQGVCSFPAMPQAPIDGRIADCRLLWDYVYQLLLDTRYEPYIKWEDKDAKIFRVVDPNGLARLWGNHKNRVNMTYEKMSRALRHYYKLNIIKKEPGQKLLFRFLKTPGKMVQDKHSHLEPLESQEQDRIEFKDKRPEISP
# Method in brief: as §1
# [13] = biological target: T10, ELF5 (Homo sapiens, UniProt Q9UKW6-2 1-255)
# T10 sequence: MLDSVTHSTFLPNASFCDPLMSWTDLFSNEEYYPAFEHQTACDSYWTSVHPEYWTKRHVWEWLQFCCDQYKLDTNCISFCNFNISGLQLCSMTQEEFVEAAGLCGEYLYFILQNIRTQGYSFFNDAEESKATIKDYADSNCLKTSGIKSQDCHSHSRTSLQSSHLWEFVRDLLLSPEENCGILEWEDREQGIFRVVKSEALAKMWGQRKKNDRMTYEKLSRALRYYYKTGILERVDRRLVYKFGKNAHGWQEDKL
# Method in brief: as §1
# [14] = biological target: T11, ETV3 (Homo sapiens, UniProt P41162-2 1-143)
# T11 sequence: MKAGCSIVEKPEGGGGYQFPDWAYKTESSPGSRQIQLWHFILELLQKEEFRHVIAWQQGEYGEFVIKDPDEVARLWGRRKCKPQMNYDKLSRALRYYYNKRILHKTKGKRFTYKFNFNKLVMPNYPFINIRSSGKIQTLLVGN
# Method in brief: as §1
# [15] = biological target: ETV6 (Homo sapiens, UniProt P41212 1-452)
# Method in brief: as §1
# [16] = biological target: T12, SPDEF (Homo sapiens, UniProt O95238 1-335)
# T12 sequence: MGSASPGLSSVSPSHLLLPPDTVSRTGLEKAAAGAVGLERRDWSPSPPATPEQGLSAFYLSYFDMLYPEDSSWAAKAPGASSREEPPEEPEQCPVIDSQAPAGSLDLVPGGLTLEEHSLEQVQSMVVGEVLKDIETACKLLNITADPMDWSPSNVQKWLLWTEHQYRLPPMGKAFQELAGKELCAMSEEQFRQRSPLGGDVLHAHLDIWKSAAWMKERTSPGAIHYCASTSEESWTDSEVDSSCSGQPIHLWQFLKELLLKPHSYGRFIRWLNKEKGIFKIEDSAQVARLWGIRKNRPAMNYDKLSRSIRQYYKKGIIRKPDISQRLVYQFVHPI
# Method in brief: as §1
# ETV5, sequence (P41161 whole entry): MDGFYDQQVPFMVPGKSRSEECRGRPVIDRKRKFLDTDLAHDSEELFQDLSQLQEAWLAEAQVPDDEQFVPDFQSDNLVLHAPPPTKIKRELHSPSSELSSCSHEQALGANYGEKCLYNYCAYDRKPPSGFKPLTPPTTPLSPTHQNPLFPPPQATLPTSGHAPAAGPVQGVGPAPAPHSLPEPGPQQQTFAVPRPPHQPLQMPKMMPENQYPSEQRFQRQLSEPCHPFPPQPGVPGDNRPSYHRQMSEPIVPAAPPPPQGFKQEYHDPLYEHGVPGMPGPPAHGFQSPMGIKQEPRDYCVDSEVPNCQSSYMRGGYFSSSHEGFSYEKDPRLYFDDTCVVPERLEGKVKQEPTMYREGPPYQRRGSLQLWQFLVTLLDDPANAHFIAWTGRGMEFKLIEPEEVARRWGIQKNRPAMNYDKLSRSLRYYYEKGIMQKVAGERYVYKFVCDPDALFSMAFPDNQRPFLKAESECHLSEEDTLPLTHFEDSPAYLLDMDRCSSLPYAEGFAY
# ELF4, sequence (Q99607 whole entry): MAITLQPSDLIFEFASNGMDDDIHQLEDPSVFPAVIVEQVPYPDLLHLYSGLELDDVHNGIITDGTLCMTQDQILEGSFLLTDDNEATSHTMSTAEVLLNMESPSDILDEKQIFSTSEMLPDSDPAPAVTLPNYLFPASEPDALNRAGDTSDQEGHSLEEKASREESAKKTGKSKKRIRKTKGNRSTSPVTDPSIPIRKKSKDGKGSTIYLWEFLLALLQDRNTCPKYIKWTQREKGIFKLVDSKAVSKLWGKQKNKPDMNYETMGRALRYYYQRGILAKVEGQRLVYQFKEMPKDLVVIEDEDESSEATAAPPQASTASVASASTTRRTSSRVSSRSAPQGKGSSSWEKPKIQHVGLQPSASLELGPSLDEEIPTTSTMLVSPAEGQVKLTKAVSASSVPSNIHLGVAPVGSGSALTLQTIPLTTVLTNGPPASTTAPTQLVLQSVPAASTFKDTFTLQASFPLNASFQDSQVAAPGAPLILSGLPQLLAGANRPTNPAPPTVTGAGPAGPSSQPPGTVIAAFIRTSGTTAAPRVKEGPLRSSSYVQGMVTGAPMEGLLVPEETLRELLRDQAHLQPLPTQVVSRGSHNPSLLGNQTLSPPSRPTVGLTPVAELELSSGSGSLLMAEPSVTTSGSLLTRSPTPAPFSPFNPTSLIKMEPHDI
# ETV1, sequence (P50549 whole entry): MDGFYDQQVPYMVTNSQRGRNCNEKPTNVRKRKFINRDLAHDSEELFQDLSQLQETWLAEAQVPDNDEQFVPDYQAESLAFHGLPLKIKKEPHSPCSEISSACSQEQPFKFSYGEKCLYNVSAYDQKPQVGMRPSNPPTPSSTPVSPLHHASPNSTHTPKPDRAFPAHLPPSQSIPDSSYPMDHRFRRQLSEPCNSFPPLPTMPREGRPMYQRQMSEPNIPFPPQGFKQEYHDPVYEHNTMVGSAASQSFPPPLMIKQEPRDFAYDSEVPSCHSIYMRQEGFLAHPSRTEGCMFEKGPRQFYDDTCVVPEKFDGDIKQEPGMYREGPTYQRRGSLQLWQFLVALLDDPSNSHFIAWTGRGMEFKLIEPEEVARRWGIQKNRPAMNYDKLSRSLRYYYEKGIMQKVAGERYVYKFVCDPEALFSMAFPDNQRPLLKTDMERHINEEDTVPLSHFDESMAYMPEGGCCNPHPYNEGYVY
# ETV6, sequence (P41212 whole entry): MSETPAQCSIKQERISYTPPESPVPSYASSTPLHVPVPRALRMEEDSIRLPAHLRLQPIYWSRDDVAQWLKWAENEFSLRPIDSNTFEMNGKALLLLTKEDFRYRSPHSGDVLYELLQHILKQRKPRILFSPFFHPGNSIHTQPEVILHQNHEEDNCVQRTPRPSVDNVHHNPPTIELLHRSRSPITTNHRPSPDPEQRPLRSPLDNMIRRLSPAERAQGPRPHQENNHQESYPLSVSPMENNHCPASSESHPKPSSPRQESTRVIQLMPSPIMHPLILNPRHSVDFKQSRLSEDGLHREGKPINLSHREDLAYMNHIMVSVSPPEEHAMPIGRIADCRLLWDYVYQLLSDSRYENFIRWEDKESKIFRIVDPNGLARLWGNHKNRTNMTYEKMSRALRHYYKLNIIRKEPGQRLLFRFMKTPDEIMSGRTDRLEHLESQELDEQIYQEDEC
Sequence,binding signal [1],binding signal [2],binding signal [3],binding signal [4],binding signal [5],binding signal [6],binding signal [7],binding signal [8],binding signal [9],binding signal [10],binding signal [11],binding signal [12],binding signal [13],binding signal [14],binding signal [15],binding signal [16]
GCGCCT,"1.13 fold enrichment (6-mer frequency, TF over GST control)","1.07 fold enrichment (6-mer frequency, TF over GST control)","1 fold enrichment (6-mer frequency, TF over GST control)","1.07 fold enrichment (6-mer frequency, TF over GST control)","1.28 fold enrichment (6-mer frequency, TF over GST control)","1.13 fold enrichment (6-mer frequency, TF over GST control)","1.11 fold enrichment (6-mer frequency, TF over GST control)","1.17 fold enrichment (6-mer frequency, TF over GST control)","1.05 fold enrichment (6-mer frequency, TF over GST control)","1.07 fold enrichment (6-mer frequency, TF over GST control)","1.02 fold enrichment (6-mer frequency, TF over GST control)","1.06 fold enrichment (6-mer frequency, TF over GST control)","1.04 fold enrichment (6-mer frequency, TF over GST control)","1.1 fold enrichment (6-mer frequency, TF over GST control)","1.12 fold enrichment (6-mer frequency, TF over GST control)",
GGCCCT,,"1.04 fold enrichment (6-mer frequency, TF over GST control)","1.11 fold enrichment (6-mer frequency, TF over GST control)","1.06 fold enrichment (6-mer frequency, TF over GST control)","1.06 fold enrichment (6-mer frequency, TF over GST control)","1.14 fold enrichment (6-mer frequency, TF over GST control)","1.11 fold enrichment (6-mer frequency, TF over GST control)",,"1.02 fold enrichment (6-mer frequency, TF over GST control)",,,"1.03 fold enrichment (6-mer frequency, TF over GST control)",,"1.03 fold enrichment (6-mer frequency, TF over GST control)",,
ATAGGT,,"1.08 fold enrichment (6-mer frequency, TF over GST control)","1.01 fold enrichment (6-mer frequency, TF over GST control)","1.01 fold enrichment (6-mer frequency, TF over GST control)","1.02 fold enrichment (6-mer frequency, TF over GST control)","1.11 fold enrichment (6-mer frequency, TF over GST control)","1.11 fold enrichment (6-mer frequency, TF over GST control)","1.03 fold enrichment (6-mer frequency, TF over GST control)",,"1.05 fold enrichment (6-mer frequency, TF over GST control)",,"1.17 fold enrichment (6-mer frequency, TF over GST control)",,"1.06 fold enrichment (6-mer frequency, TF over GST control)",,"1.05 fold enrichment (6-mer frequency, TF over GST control)"
